# Assay outcomes deposited in PubChem BioAssay by National Center for Advancing Translational Sciences (NCATS).
# An excerpt weighted towards active compounds, which were near 8.6% of everything screened.
# Marburg entry: blocks Marburg virus binding or cell entry; 18,000 tested, 6.5% active; Potency, µM (highest dose often 49.2 µM), without a hit: at the top dose activity change, negative = inhibition, actives largely listed as inhibitors; Marburg virus pseudotype entry/binding inhibition, cell-based
# LASV entry inh: inhibitors of Lassa virus binding or entry into cells. Lassa virus pseudotyped entry inhibition, cell-based qHTS. Potency, µM (series often up to 49.2 µM), inactives show at the highest dose activity change, negative = inhibition, most hits filed as inhibitors. 18,000 tested, 4.1% active. AID 720533
# Active calls of the source: *; ? = inconclusive; . = not tested or not shown; ! = repeats disagree; [ ] = remark or other dose. Calls come from the whole dose curve; tested in HEK293 cells. % is set by controls: 0 for no effect and ±100 for the full control effect; potency is the fitted concentration of half-maximal effect.
SMILES,Marburg entry,LASV entry inh
C=C1C(=C/C=C2\CCC[C@]3(C)[C@@H]([C@H](C)/C=C/[C@@H](O)C4CC4)CC[C@@H]23)C[C@@H](O)C[C@@H]1O,-25%,14µM*
COC(=O)[C@@H]1[C@@H](c2cccc(C(F)(F)F)c2)NC(=O)N(Cc2ccccc2)[C@@H]1C,-19%[8.59 µM],-22%[8.59 µM]
Cc1ccc(C(=O)NC2CC2)cc1-c1ccc2[nH]ncc2c1,-9%,.
CCCCCC(=O)CC[C@@H]1[C@@H](C/C=C\CCCC(=O)O)[C@@H](O)C[C@H]1O,4%,-14%
COC(=O)C1=C(C)N(Cc2ccccc2)C(=NCc2ccccc2)NC1c1ccccc1 (centres undefined),?,29%[8.59 µM]
COc1cc(C(CC2=C(c3ccccc3)Cc3ccccc32)NC(=O)C(F)(F)F)cc(OC)c1OC (centres undefined),8%[8.59 µM],21%[8.59 µM]
CCCCCC(=O)N1C[C@H](n2cc(-c3ccc(F)cc3)nn2)[C@@H](O)C[C@H]1c1ccc(C)cc1,-21%,-5%
COC(=O)N[C@@H](c1ccc2ccccc2c1)C(C(C)=O)C(=O)OC (some centres undefined),-16%[8.59 µM],16%[8.59 µM]
COc1ccccc1CNc1ncncc1-c1ccc(N(C)C)cc1,-19%,-9%
COC1C(O)C(C)O[C@@H](OC2CC[C@@]3(C)C4CC[C@]5(C)C(C6=CC(=O)OC6)CC[C@@]5(O)C4CC[C@@H]3C2)C1O (some centres undefined),0.079µM*,0.1µM*
O=c1c2ccccc2oc2cc(O)c(C3COCC(CO)C(O)C(O)C3O)c(O)c12 (centres undefined),14µM*,-7%
CCN(CC)CCNC(=O)c1cnn(-c2ncc3c(n2)-c2ccc(OC)cc2CC3)c1C,13µM*,?
CCCCCC(=O)N1C[C@H](n2cc(C3CC3)nn2)[C@@H](O)C[C@H]1c1ccc(C)cc1,11%,8%
O=C(c1ccc(Br)cc1)N1[C@H](COCc2ccccc2)C=CS1(=O)=O,26%,-8%
CC1=CC[C@@H](COc2ccccc2)O[C@@]2(C1)C(=O)Nc1ccccc12,21%[8.59 µM],32%[8.59 µM]
CCCC(=O)O[C@]1(C(=O)CCl)[C@@H](C)C[C@H]2[C@@H]3CCC4=CC(=O)C=C[C@]4(C)[C@@]3(F)C(=O)C[C@@]21C,7.9µM*,?
COCOc1c2c(c(OCOC)c3c(OCOC)cccc13)C(=NNS(C)(=O)=O)C1=C2CCCC1,1%[8.59 µM],-3%[8.59 µM]
COc1cccc2c1C(=O)c1c(O)c3c(c(O)c1C2=O)C[C@@](O)(C(=O)CO)C[C@@H]3O[C@H]1C[C@H](N)[C@H](O[C@@H]2CCCCO2)[C@H](C)O1,1.3µM*,1.1µM*
C=C1C(=O)O[C@@H]2C3OC3(C)CC/C=C(\C)CC[C@@H]12 (some centres undefined),-16%,-22%
COC(=O)C1=C(C(=O)OC)[C@@H]2N(C)c3ccccc3[C@@]23C[C@@H](C(=O)OC)N(C(=O)NC(C)(C)C)C3=N1,14%[8.59 µM],.
CN(C)c1cc2c(Nc3ccc4nc(Cc5ccccc5)[nH]c4c3)ncnc2cn1,91%,57%
CN1C[C@H](C(=O)N[C@@]2(C)O[C@@]3(O)C4CCCN4C(=O)C(Cc4ccccc4)N3C2=O)C[C@H]2c3cccc4[nH]cc(c34)C[C@H]21 (some centres undefined),-22%,-10%
CCOC(=O)NN=C1C[C@@H](O)[C@@H](O)[C@@H]2[C@H]3C(=O)N(C4CCCCC4)C(=O)[C@@H]3CC[C@@H]12,-25%[8.59 µM],.
Cc1ccccc1-c1nc(NCCN2CCOCC2)c2ccccc2n1,-16%,-3%
CC(=O)O[C@@H]1[C@@H](O)C2OC3C=C(C)C(=O)[C@@H](O)[C@]3(CO)C1(C)C21CO1 (some centres undefined),0.35µM*,0.56µM*
SMILES,Marburg entry,LASV entry inh
CN(C)Cc1ccccc1-c1nc(NCc2ccccc2)c2ccccc2n1,10µM*,?
COc1ccc(C(C)=O)c(O)c1,19%,14%
COC1(CS(=O)c2ccccc2)CCN(CCc2c[nH]c3ccc(F)cc23)CC1 (centres undefined),16µM*,-13%
CC[N+]1(C)[C@@H]2CC[C@H]1CC(OC(=O)[C@H]1CC[C@@](C(=O)OC3C[C@H]4CC[C@@H](C3)[N+]4(C)CC)(c3ccccc3)c3ccccc31)C2 (some centres undefined),-7%[17.8 µM],-2%[17.8 µM]
CC(=O)[C@H](CC(C)C)NC(=O)[C@@H](CC(C)C)NC(=O)[C@H](CC(C)C)NC(=O)OCc1ccccc1,-87%,0.32µM*
CN1CCN(CCCN2c3ccccc3Sc3ccc(C(F)(F)F)cc32)CC1,16µM*,22µM*
CN1CCN(CCc2ccc(Cl)c(Cl)c2)CC1,18µM*!,?
N#Cc1c(NC(=O)CN2CCOCC2)sc2c1CCCC2,0%,27%
CCCCCCC[n+]1ccc(-c2cc[n+](CCCCCCC)cc2)cc1,-1%,-20%
CCCCC/C=C\C/C=C\C/C=C\C/C=C\CCCC(=O)NCCO,9%,3%
CC(C)=CCCC(C)=CCON=C1C[C@@H](O)[C@@H](O)[C@@H]2[C@H]3C(=O)N(C[C@@H]4CCCO4)C(=O)[C@@H]3CC[C@H]12,22%[8.59 µM],-17%[8.59 µM]
CCCCCCN1C[C@@H](O)[C@H](n2cc(-c3ccc(F)cc3)nn2)C[C@H]1c1ccc(C)cc1,?,-27%
CCN1\C(=C/C=C/C=C/c2sc3ccccc3[n+]2CC)Sc2ccccc21,7.1µM*,11µM*
CCN(CC)Cc1ccc(Nc2ccnc3cc(Cl)ccc23)cc1O,1.8µM*,?
O=C1Cc2c([nH]c3ccc(Br)cc23)-c2ccccc2N1,5%,-4%
CCOC(=O)C(CCc1ccccc1)NC(C)C(=O)N1CCCC1C(=O)O (centres undefined),6%,4%
CCCC=Cc1ccc(CN2C(C)C(=O)N(Cc3cn(Cc4ccco4)nn3)CCS2(=O)=O)cc1 (centres undefined),?,-2%
CO[C@H]1C[C@@H]2CC[C@@H](C)[C@@](O)(O2)C(=O)C(=O)N2CCCC[C@H]2C(=O)O[C@H]([C@H](C)C[C@@H]2CC[C@@H](OCCO)[C@H](OC)C2)CC(=O)[C@H](C)/C=C(\C)[C@@H](O)[C@@H](OC)C(=O)[C@H](C)C[C@H](C)/C=C/C=C/C=C/1C,?,25µM*
CCN(CC)CCOC(=O)C1(c2ccccc2)CCCC1,-31%,-25%
O=c1c(O)cc(C2Oc3cc(O)cc(O)c3CC2O)cc2c(C3Oc4cc(O)cc(O)c4CC3O)cc(O)c(O)c12 (centres undefined),13µM*,5%
COc1cc(C(=O)OCCCN2CCCN(CCCOC(=O)c3cc(OC)c(OC)c(OC)c3)CC2)cc(OC)c1OC,7.1µM*,?
CN1CCC(C(=O)Nc2n[nH]c3nnc(-c4ccccc4)cc23)CC1,?,16%
C[C@H]1COc2cc(F)ccc2S(=O)(=O)N1,?,-11%
CC(C)=CCc1c2c(c3occ(-c4ccc(O)cc4)c(=O)c3c1O)C=CC(C)(C)O2,22µM*,?
CSCC[C@@H]1NC(=O)[C@@H](NC(=O)[C@H](CCCNC(=N)N)NC(=O)[C@H](CC(C)C)NC(=O)[C@H](CCSC)NC(=O)[C@H](CC(=O)O)NC(=O)[C@H](Cc2ccccc2)NC(=O)[C@@H](N)CC(=O)O)CSSC[C@@H](C(=O)N[C@@H](Cc2c[nH]c3ccccc23)C(=O)N[C@@H](CCC(N)=O)C(=O)N[C@H](C(=O)O)C(C)C)NC(=O)[C@@H]2CCCN2C(=O)[C@H](CCCNC(=N)N)NC(=O)[C@H](Cc2ccc(O)cc2)NC(=O)[C@H](C(C)C)NC(=O)[C@H](CCCNC(=N)N)NC(=O)CNC(=O)[C@H](CC(C)C)NC1=O,7%,6%
SMILES,Marburg entry,LASV entry inh
CCCC(C)(C)C(=O)Nc1ccc(Cl)cc1,9%,8%
Cc1nc2ccccn2c(=O)c1CCN1CCC(C(=O)c2ccc(F)cc2)CC1,?,6%
COc1cccc(C(=O)N(Cc2cc3ccc(C)cc3nc2N(C)C)C2CC2)c1OC,4µM*,5µM*
CCCCC(O)c1ccccc1 (centres undefined),4%,-14%
O=C1[C@H]2[C@@H]3[C@@H](O)[C@H](O)CC(=NOCc4ccccc4)[C@@H]3CC[C@H]2C(=O)N1c1ccc(F)cc1F,-9%[8.59 µM],3%[8.59 µM]
Cc1ccccc1CNc1ncnc2c1ncn2[C@@H]1O[C@H](CO)[C@@H](O)[C@H]1O,25%,-4%
O=C(OC1Cc2c(O)cc(O)cc2OC1c1cc(O)c(=O)c2c(O)c(O)cc(C3Oc4cc(O)cc(O)c4CC3OC(=O)c3cc(O)c(O)c(O)c3)c2c1)c1cc(O)c(O)c(O)c1 (centres undefined),1.3µM*,-16%
